Screening results from PubChem BioAssay.
A selection: hits, their analogues and other compounds. The true share with any hit is near 2%.
Yeast superoxide: reduction of superoxide in aged yeast, primary screen, HTS; S. cerevisiae aged cells, superoxide DHE fluorescence; active compounds read low; superoxide response (% of plate mean), % at 10 µM; AID 2690, 2010; 0.18% of 330,000 active;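 active means superoxide response under a set limit, about three screen SD below normal, cut at about 65% in these data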;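 further: yeast aged for seven days with compound at 30 °C before DHE staining; 100% = average MFI of all compound-treated wells on the plate with controls excluded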
Platelet DG rel: inhibitors of platelet dense granule secretion, primary screen, cell-based, MLPCN, human platelets; 0.22% of 300,000 active; inhibition, %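 (compounds screened at 7.5 µM in platelet-rich plasma)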; human platelet-rich plasma, SFLLRN dense granule ATP release, luminescence; AID 1663, 2009;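 active means mean replicate score, as percent of positive control, at or above 50; inconclusive means mean below 50 but at least one replicate at or above 50; inactive means mean and every replicate below 50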
Calb FLC: C. albicans growth inhibition with fluconazole, primary screen, CaCi-2 strain, Alamar Blue fluorescence; C. albicans CaCi-2 (fluconazole-resistant clinical isolate) + fluconazole, 48 h; growth inhibition, % (no concentration beside the values); 0.57% of 300,000 active; AID 1979, 2009;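 active means growth inhibition above about 58% in most replicates, limit read from the data, passing the limit was not always enough; inconclusive means exactly half the replicates above a set limit; inactive means most replicates below a set limit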;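 further: all wells also contain fluconazole at 8 µg/ml as a sub-toxic cotreatment; 0% = median of DMSO wells and 100% = median of geldanamycin control wells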
SKKanGAS inh: S. pyogenes SKKanGAS growth inhibitors in kanamycin, primary screen, streptokinase expression inhibitor project, SKKanGAS strain, BacTiter-Glo luminescence. 6 h. inhibition, % at 7.5 µM. 1.3% of 300,000 active;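 active means mean replicate score, as percent of positive control median, at least 50; inconclusive means mean below 50 but one replicate at or above 50; inactive means mean and every replicate below 50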;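 further: strain carries kanamycin resistance gene driven by streptokinase promoter and grows in 40 µg/ml kanamycin; loss of luminescence reflects streptokinase promoter inhibition or plain growth inhibition; 0% = median of DMSO wells and 100% = positive control at its reference dose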
PolyA inhibitor: polyadenylation inhibitors in yeast reporter cells, primary screen, luminescence, S. cerevisiae; activity score, % at 12 µM; 0.02% of 300,000 active; S. cerevisiae SKY197-pL101 polyadenylation reporter, beta-gal luminescence; efflux-impaired pdr1/pdr3 knockout yeast; score 100 = 6 SD above DMSO;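 active means lowest replicate activity score at least 50, where 100 means six control SD above control mean; inconclusive means lowest score under 50 but half or more replicates reach 50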;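 further: yeast exposed to compound for 9 h at 30 °C; higher score means more reporter readthrough which indicates perturbed polyadenylation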
Numbers without * were called inactive.

How did CC(C)(C)C(=O)NC(=S)NNC(=O)C(c1ccccc1)c1ccccc1 do in these assays?
Yeast superoxide: 105.5; Platelet DG rel: -19.5; Calb FLC: 82.0*; SKKanGAS inh: 9.8; PolyA inhibitor: -2.3

What do the screens show for `COc1ccc(C(CCN2CCOCC2)c2c(O)cc(OC)cc2OC)cc1` (stereo unspecified)?
Yeast superoxide: 98.4; Platelet DG rel: -3.7; Calb FLC: -12.1; SKKanGAS inh: 3.9; PolyA inhibitor: -5.1

Results for Oc1c(C(c2cccs2)N2CCN(c3ccccc3)CC2)ccc2cccnc12 (stereo unspecified) ?
Yeast superoxide: 76.0

What do the screens show for `O=C(Nc1nnc(SCc2ccc(F)cc2)s1)c1ccccn1`?
Platelet DG rel: -0.5; Calb FLC: 103.1*; SKKanGAS inh: 62.6*; PolyA inhibitor: -49.5

What do the screens show for `CCCCCCCn1c2c(c(=N)c3c1CCC3)CCCC2`?
Platelet DG rel: 0.7; Calb FLC: 93.5*; SKKanGAS inh: 7.5; PolyA inhibitor: -2.9

What do the screens show for `O=C1CSC(c2ccccc2)N1Cc1ccccc1` (stereo unspecified)?
Yeast superoxide: 110.5; Platelet DG rel: -2.0; Calb FLC: 4.1; SKKanGAS inh: 2.7; PolyA inhibitor: 0.4

Results for CCCn1nnnc1NC(=O)c1ccc2ccccc2c1 ?
Yeast superoxide: 118.5; Platelet DG rel: 0.7; Calb FLC: 116.5*; SKKanGAS inh: 89.8*; PolyA inhibitor: 10.6

Results for Fc1ccccc1CNc1ccc(Cl)c(Cl)c1 ?
Yeast superoxide: 97.6; Platelet DG rel: -2.6; Calb FLC: 5.4; SKKanGAS inh: 56.2*; PolyA inhibitor: -11.9

Results for CCc1cccc(C)c1N1C(=O)CC(C)(C)CC1=O ?
Yeast superoxide: 123.1; Platelet DG rel: -0.9; Calb FLC: -2.6; SKKanGAS inh: 7.0; PolyA inhibitor: 3.4

Results for COc1cccc2nc3cc(C)c(C)cc3nc12 ?
Yeast superoxide: 62.7*; Platelet DG rel: 70.1*; Calb FLC: 2.1; SKKanGAS inh: 54.4*; PolyA inhibitor: 6.8

Results for C/C=C(\C)C(=O)O[C@H](c1cc2ccc(=O)oc2cc1OC)[C@@H](O)C(C)(C)O ?
Yeast superoxide: 101.8

What do the screens show for `COc1cc(C2CC(=O)c3c(O)cc(O)cc3O2)ccc1O` (stereo unspecified)?
Yeast superoxide: 86.3; Platelet DG rel: -2.1; Calb FLC: 0.3; SKKanGAS inh: 0.3; PolyA inhibitor: -24.0

Results for COc1cc([N+](=O)[O-])cc(/C=N/NC(=O)C(O)(c2ccccc2)c2ccccc2)c1O ?
Yeast superoxide: 104.7; Platelet DG rel: -5.3; Calb FLC: -9.8; SKKanGAS inh: 98.5*; PolyA inhibitor: -19.0

Results for COc1ccc(-c2nnc(NC(=O)c3ccc([N+](=O)[O-])o3)o2)c(OC)c1 ?
Yeast superoxide: 109.0; Platelet DG rel: 1.8; Calb FLC: -8.8; SKKanGAS inh: 14.4; PolyA inhibitor: 8.7

Results for CC(C)(C)c1ccc(C(=O)Nc2ccc(F)cc2)s1 ?
Yeast superoxide: 98.4; Platelet DG rel: 14.0; Calb FLC: -1.7; SKKanGAS inh: 53.1*; PolyA inhibitor: -9.0

What do the screens show for `CCCCN(CC)S(=O)(=O)c1ccc(C(=O)Nc2nnc(-c3ccccc3Cl)o2)cc1`?
Yeast superoxide: 99.8; Platelet DG rel: -13.1; Calb FLC: 54.2; SKKanGAS inh: 99.1*; PolyA inhibitor: 2.6

What do the screens show for `CC(Nc1c[nH]c(=O)[nH]c1=O)c1ccccc1` (stereo unspecified)?
Yeast superoxide: 96.6; Platelet DG rel: -4.9; Calb FLC: 0.4; SKKanGAS inh: 1.9; PolyA inhibitor: 5.8

How did Cc1ccc(NC(=O)c2cc(N3C(=O)C=CC3=O)ccc2N2CCOCC2)cc1Cl do in these assays?
Yeast superoxide: 99.1; Platelet DG rel: 26.0; Calb FLC: 8.1; SKKanGAS inh: 61.3*; PolyA inhibitor: -87.6

What do the screens show for `CCCn1c(=O)c(C(=O)OCC)c(O)c2cc(Br)ccc21`?
Yeast superoxide: 77.5; Platelet DG rel: 11.7; Calb FLC: -0.3; SKKanGAS inh: -7.6; PolyA inhibitor: -27.7

What do the screens show for `O=C(c1cccs1)N1N=C(c2ccc(O)cc2)CC1c1ccccc1` (stereo unspecified)?
Yeast superoxide: 108.6; Platelet DG rel: 9.1; Calb FLC: -6.2; SKKanGAS inh: 11.0; PolyA inhibitor: -38.9

What do the screens show for `CC1CCC(C(C)C)C(OC(=O)COC(=O)c2ccc(N)cc2)C1` (stereo unspecified)?
Yeast superoxide: 99.0; Platelet DG rel: -1.3; Calb FLC: -33.7; SKKanGAS inh: -0.4; PolyA inhibitor: 1.0

What do the screens show for `Cc1cc(C)c2nc(-c3ccccn3)cc(C(=O)Nc3ccc(S(=O)(=O)Nc4cc(C)on4)cc3)c2c1`?
Yeast superoxide: 95.0; Platelet DG rel: 5.2; Calb FLC: -0.7; SKKanGAS inh: 41.8; PolyA inhibitor: 7.0

Results for Cc1nc2sc(-c3ccccc3)cc2c(=O)n1N ?
Yeast superoxide: 111.3; Platelet DG rel: 79.7*; Calb FLC: 0.0; SKKanGAS inh: 33.9; PolyA inhibitor: -27.1

What do the screens show for `N/C(=N\OC(=O)c1ccc(Cl)cc1Cl)c1ccccn1`?
Yeast superoxide: 110.8; Platelet DG rel: 55.9*; Calb FLC: 26.4; SKKanGAS inh: 8.4; PolyA inhibitor: -21.9

Results for CCn1c(SCC(=O)Nc2cc(C)on2)nnc1-c1ccc(S(=O)(=O)N2CCCC2)cc1 ?
Yeast superoxide: 103.7; Platelet DG rel: -1.6; Calb FLC: -13.0; SKKanGAS inh: -1.9; PolyA inhibitor: -1.9

How did Oc1c(C(c2ccccn2)N2CCC(Cc3ccccc3)CC2)cc(Cl)c2cccnc12 (stereo unspecified) do in these assays?
Yeast superoxide: 92.9; Platelet DG rel: 10.6; Calb FLC: 105.0*; SKKanGAS inh: 74.9*; PolyA inhibitor: 9.0

What do the screens show for `COc1ccccc1N1CCN(Cc2ccc(O)c3ncccc23)CC1`?
Yeast superoxide: 88.9; Platelet DG rel: 11.2; Calb FLC: -6.3; SKKanGAS inh: 42.7; PolyA inhibitor: -63.3

Results for CC(C)N1CC23C=CC(O2)C(C(=O)OCc2ccccc2)C3C1=O (stereo unspecified) ?
Yeast superoxide: 116.7; Platelet DG rel: 1.2; Calb FLC: -2.0; SKKanGAS inh: -1.5; PolyA inhibitor: 1.5

How did O=C(NCc1n[nH]c(=S)n1-c1ccc(Br)cc1)c1cccs1 do in these assays?
Yeast superoxide: 85.9; Platelet DG rel: -0.2; Calb FLC: -18.8; SKKanGAS inh: 9.2; PolyA inhibitor: 7.5

Results for Cc1cc(NCc2ccccc2)n2ncc(-c3ccccc3)c2n1 ?
Yeast superoxide: 82.1; Platelet DG rel: -1.2; Calb FLC: 11.2; SKKanGAS inh: 11.3; PolyA inhibitor: 9.8

What do the screens show for `CCOC(=O)C1CCN(Cc2ccc(O)c3ncccc23)CC1`?
Yeast superoxide: 101.7; Platelet DG rel: 6.8; Calb FLC: 111.9*; SKKanGAS inh: 0.3; PolyA inhibitor: 1.6
